# Laboratory results reported in the supplement of paper PMC10849652.
# Of roughly 7,900 targets only a part is listed; those with a hit were picked by preference. About 0.6% of all pairs of compound and target were hits. Values without a mark were called inactive.
# What was measured:
# Experiment in all cases: log2 fold change, soluble protein after heating vs DMSO (PISA); higher = thermal stabilisation; K562 cells, 10 uM, 30 min; active = over 0.2 and 3.5 SD of the protein, either way, in both replicates (recomputed)
# [1] = compound: C1=CC=C(C=C1)[C@H](COC2=CC3=C(C=C2)NC(=O)N3)NC(=O)C4=CC=CN(C4=O)CC5=CC(=C(C=C5)F)F
# Procedure, shortened: (§1)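 For each measurement, 10 μM compound was applied for 30 min to K562 cells at 2×10^6 cells/mL. Aliquots were heated for 3 min across 48°C-58°C, pooled, and extracted in PBS with 0.5% NP-40 at 4°C; the supernatant after 21,000xg for 90 min was soluble protein. This was quantified by TMTpro 16plex LC-MS/MS with channel sums equalised, and thermal stability was reported relative to control samples from duplicates, on a log2 fold-change scale.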
# [2] = compound: CC1=C(SC2=C1C(=N[C@H](C3=NN=C(N32)C)CC(=O)N)C4=CC=C(C=C4)Cl)C
# Procedure, shortened: as §1
# [3] = compound: CC1=C2C(=CC=C1)N=C(N(C2=O)C3=CC=CC=C3C)CN4C=NC5=C(N=CN=C54)N
# Procedure, shortened: as §1
# [4] = compound: Cc1sc2c(c1C)C(c1ccc(Cl)cc1)=N[C@@H](CC(=O)OC(C)(C)C)c1nnc(C)n1-2
# Procedure, shortened: as §1
# [5] = compound: c1ccc([C@@H]2C[C@H]2NC2CCNCC2)cc1
# Procedure, shortened: as §1
# Chain of UniProt O60610 (O60610 whole entry, looked up): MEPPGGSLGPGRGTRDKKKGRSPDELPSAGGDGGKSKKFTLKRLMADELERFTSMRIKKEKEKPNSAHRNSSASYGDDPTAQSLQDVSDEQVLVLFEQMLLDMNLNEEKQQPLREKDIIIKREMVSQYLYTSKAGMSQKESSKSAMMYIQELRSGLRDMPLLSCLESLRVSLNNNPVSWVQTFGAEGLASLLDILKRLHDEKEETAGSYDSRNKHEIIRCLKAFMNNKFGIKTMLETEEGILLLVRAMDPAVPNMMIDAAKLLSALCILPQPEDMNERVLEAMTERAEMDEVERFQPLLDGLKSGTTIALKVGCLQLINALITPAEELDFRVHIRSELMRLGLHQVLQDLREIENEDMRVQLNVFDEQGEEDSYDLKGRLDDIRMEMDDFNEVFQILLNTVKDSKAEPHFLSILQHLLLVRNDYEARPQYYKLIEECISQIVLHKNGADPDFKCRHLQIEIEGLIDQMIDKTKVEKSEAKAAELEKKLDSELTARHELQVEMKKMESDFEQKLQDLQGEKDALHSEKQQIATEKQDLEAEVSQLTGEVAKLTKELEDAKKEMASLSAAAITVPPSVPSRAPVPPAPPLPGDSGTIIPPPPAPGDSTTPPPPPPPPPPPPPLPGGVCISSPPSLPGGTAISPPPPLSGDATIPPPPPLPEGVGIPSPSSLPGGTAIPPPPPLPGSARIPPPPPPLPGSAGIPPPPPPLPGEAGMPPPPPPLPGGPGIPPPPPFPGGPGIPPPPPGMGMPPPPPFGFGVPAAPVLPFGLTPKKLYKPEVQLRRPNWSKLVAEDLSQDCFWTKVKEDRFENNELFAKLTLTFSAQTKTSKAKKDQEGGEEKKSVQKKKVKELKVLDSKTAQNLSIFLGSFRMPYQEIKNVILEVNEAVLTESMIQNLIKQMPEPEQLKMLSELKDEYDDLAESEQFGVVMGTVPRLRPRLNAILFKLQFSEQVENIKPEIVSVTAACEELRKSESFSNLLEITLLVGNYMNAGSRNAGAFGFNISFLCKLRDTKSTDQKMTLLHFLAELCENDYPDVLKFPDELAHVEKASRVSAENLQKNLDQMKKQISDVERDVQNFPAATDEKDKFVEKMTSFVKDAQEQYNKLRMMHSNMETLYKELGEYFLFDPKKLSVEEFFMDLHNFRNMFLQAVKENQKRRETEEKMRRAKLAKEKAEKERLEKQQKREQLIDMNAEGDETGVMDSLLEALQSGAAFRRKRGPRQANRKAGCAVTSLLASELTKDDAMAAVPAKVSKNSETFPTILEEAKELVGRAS
# Chain of UniProt Q9NWS6 (Q9NWS6 whole entry, looked up): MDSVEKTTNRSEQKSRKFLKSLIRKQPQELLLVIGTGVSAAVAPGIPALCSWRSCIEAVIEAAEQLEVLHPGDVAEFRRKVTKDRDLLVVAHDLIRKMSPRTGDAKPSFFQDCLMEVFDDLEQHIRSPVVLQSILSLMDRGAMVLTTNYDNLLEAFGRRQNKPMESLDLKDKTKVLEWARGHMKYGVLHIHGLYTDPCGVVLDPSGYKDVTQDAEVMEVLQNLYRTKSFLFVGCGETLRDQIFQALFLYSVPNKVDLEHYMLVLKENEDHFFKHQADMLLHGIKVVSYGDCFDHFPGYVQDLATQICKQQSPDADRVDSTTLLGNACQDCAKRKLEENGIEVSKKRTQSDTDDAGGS
# Chain of UniProt Q9NX74 (Q9NX74 whole entry, looked up): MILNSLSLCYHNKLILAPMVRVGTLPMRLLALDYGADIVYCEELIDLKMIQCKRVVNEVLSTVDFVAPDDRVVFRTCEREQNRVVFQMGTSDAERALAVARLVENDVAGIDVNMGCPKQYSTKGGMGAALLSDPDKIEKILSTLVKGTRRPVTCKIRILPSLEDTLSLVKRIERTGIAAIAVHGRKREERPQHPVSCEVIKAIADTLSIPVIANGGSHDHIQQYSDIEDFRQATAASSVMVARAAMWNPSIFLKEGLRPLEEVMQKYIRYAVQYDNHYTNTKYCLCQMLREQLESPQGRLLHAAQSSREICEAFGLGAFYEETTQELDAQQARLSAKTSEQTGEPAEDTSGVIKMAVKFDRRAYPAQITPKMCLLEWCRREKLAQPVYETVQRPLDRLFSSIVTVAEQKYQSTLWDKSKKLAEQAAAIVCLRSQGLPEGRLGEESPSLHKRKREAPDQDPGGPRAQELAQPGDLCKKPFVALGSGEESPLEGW
# Chain of UniProt Q9NRY5 (Q9NRY5 whole entry, looked up): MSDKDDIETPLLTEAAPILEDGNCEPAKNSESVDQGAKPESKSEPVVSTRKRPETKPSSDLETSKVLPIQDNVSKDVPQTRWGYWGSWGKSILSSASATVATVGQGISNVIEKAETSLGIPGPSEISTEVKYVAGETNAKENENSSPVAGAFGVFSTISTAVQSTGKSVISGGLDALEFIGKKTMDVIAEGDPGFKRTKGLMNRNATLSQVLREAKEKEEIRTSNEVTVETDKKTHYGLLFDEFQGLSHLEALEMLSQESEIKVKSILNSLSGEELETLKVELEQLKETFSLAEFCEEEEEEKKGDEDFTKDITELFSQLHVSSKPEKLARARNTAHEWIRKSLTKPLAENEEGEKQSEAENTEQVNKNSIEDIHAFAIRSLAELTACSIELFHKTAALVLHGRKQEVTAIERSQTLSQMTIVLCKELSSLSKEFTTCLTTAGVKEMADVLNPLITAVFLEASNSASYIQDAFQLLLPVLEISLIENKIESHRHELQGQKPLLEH
# Chain of UniProt O75071 (O75071 whole entry, looked up): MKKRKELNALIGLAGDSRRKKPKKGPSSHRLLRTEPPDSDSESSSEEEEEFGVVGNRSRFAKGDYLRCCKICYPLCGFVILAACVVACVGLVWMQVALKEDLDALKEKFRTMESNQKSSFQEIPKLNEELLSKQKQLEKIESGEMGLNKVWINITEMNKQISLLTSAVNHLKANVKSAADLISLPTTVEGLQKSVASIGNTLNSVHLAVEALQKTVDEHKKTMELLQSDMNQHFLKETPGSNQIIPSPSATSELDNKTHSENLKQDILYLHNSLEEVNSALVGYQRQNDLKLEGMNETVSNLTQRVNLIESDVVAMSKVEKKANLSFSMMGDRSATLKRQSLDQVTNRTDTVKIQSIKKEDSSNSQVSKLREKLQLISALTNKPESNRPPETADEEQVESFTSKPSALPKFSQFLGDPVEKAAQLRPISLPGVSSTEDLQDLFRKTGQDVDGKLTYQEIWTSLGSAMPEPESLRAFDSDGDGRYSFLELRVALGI
# Chain of UniProt Q9NQI0 (Q9NQI0 whole entry, looked up): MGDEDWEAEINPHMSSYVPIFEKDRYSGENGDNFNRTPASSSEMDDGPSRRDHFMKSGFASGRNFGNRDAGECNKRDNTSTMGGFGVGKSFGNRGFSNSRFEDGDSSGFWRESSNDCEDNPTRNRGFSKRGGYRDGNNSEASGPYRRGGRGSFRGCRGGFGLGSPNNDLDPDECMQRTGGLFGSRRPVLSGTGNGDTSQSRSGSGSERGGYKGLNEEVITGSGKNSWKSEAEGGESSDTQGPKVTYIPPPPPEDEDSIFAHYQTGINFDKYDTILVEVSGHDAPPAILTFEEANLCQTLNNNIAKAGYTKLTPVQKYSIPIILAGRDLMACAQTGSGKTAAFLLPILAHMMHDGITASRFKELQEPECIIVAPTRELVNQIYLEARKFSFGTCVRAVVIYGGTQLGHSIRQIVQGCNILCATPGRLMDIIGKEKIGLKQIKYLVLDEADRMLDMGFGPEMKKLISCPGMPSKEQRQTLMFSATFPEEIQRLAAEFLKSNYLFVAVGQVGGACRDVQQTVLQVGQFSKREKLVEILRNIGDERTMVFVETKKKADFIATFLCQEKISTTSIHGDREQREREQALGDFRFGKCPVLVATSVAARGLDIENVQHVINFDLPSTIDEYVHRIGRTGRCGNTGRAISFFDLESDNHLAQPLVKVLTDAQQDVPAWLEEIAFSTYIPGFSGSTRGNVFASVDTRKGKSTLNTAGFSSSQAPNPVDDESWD
# Chain of UniProt Q8NBA8 (Q8NBA8 whole entry, looked up): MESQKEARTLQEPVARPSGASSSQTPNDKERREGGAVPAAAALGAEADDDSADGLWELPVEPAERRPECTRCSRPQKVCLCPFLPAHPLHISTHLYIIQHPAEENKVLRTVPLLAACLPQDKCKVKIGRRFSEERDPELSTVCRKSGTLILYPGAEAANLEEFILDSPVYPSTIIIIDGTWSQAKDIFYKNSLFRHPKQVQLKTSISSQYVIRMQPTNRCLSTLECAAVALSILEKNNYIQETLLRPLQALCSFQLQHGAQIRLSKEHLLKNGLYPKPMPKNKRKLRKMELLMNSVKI
# Chain of UniProt P00374 (P00374 whole entry, looked up): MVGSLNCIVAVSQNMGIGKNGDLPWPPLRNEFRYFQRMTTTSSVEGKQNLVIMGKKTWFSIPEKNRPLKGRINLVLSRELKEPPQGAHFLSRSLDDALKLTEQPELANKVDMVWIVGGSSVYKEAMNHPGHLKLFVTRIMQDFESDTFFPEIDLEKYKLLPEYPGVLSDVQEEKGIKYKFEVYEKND
# Chain of UniProt P49366 (P49366 whole entry, looked up): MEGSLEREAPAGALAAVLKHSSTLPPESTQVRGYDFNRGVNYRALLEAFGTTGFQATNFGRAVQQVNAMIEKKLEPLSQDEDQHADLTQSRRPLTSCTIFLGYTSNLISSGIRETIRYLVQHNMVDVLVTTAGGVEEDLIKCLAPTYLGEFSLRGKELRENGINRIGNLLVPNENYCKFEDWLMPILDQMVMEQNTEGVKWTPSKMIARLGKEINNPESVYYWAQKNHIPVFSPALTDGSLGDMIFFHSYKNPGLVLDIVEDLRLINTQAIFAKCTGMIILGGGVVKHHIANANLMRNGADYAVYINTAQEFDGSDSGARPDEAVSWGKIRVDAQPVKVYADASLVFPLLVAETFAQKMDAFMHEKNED
# Chain of UniProt Q9NYP7 (Q9NYP7 whole entry, looked up): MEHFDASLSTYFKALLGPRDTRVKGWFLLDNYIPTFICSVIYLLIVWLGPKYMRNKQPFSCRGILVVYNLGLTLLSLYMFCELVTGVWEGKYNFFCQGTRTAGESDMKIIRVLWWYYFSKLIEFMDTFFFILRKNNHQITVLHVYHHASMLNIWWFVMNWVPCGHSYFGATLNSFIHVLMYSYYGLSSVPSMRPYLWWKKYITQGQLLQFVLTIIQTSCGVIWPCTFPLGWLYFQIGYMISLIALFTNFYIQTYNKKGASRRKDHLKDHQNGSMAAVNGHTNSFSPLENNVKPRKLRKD
Target,log2 fold change [1],log2 fold change [2],log2 fold change [3],log2 fold change [4],log2 fold change [5]
EFCAB14 (UniProt O75071),0.045,-0.293 (active),0.016,0.018,0.321
EHBP1L1 (UniProt Q8N3D4),-0.016,0.065,0.052,-0.022,-0.051
DUS2 (UniProt Q9NX74),0.024,0.055,0.109,-0.087,-0.023
CUX1 isoform 3 (UniProt P39880),0,0.025,0.034,-0.009,0.016
DTYMK (UniProt P23919),-0.064,0.082,-0.02,-0.003,-0.014
"FADS1, A0A0A0MR51",-0.051,0.026,0.026,-0.005,-0.038
EEF1A1 (UniProt P68104),0.112,0.212,-0.097,0.125,-0.471
CUX1 isoform 2 (UniProt Q13948),-0.067,0.013,0,0,0.023
E2F4 (UniProt Q16254),0.006,0.039,0.098,0.022,-0.001
DHFR (UniProt P00374),-0.077,-0.014,0.083,0.058,0.396
DHRS7B (UniProt Q6IAN0),0.054,0.032,-0.001,-0.018,-0.013
FAM114A2 (UniProt Q9NRY5),-0.046,0.047,0.018,0.033,0.006
EXOC6 (UniProt Q8TAG9),-0.088,-0.006,0.072,0.031,-0.069
DIAPH1 (UniProt O60610),-0.073,-0.027,0.026,0.049,-0.018
DYNC1LI2 (UniProt O43237),-0.04,-0.071,0.035,-0.028,0.013
EIF3J (UniProt O75822),-0.034,0.025,-0.004,-0.041,-0.035
FAM193B (UniProt Q96PV7),-0.115,0.011,-0.103,0.273,-0.115
DCAF13 (UniProt Q9NV06),0.105,-0.221,-0.152,0.128,0
ERCC2 (UniProt P18074),0,-0.025,-0.044,-0.104,0.05
DNAJC24 (UniProt Q6P3W2),0.05,0.072,0.025,-0.002,0.054
FAM118A (UniProt Q9NWS6),-0.079,0.05,-0.102,-0.021,0.003
DENND10 (UniProt Q8TCE6),0.035,0.083,0.103,0.057,-0.008
CTU1 (UniProt Q7Z7A3),-0.061,0.025,0.052,-0.006,-0.051
EXOC2 (UniProt Q96KP1),-0.054,0.025,0.03,0.033,0.011
CWC27 (UniProt Q6UX04),-0.039,0.097,0.103,-0.03,-0.001
EXOSC10 (UniProt Q01780),0.162,0.184,0.284,0.03,-0.041
DCAF10 (UniProt Q5QP82),0.015,-0.018,0.056,0.013,-0.011

Target,log2 fold change [1],log2 fold change [2],log2 fold change [3],log2 fold change [4],log2 fold change [5]
DNAH11 (UniProt Q96DT5),0.047,-0.387,0.089,-0.021,0.092
DFFB (UniProt O76075),-0.027,0.099,0.048,0.202,0.049
DHPS (UniProt P49366),-0.014,0.013,-0.014,0.013,0.081
DCTPP1 (UniProt Q9H773),0.022,0.029,-0.015,-0.043,0.009
DPYSL2 (UniProt Q16555),-0.012,0.072,0.093,0.01,0.014
EGLN1 (UniProt Q9GZT9),0.055,0.06,0.013,0.008,0.019
DBR1 (UniProt Q9UK59),0.023,0,0,0.017,0.057
EXOC7 (UniProt Q9UPT5),-0.063,-0.001,0.035,0.07,-0.014
DNTTIP2 (UniProt Q5QJE6),-0.068,-0.117,-0.021,0.087,0.132
CTSZ (UniProt Q9UBR2),-0.003,0.009,0.032,0.039,-0.01
FAM117A (UniProt Q9C073),-0.004,0.057,0.027,0.01,0.012
ELOVL5 isoform 2 (UniProt Q9NYP7),-0.056,0.021,0.016,-0.074,0.033
FAAP100 (UniProt Q0VG06),-0.243,0.078,0.017,-0.073,0.067
EDC4 (UniProt Q6P2E9),0.02,-0.004,0.075,0.023,0.024
DNAH10 (UniProt Q8IVF4),0.09,0.103,0.062,-0.131,0.031
DPH5 isoform 5 (UniProt Q9H2P9),-0.025,0.054,0.092,-0.009,0
DHX36 (UniProt Q9H2U1),0.037,-0.087,-0.094,0.091,0.015
DEGS1 (UniProt O15121),0.083,0.04,-0.001,0.122,0.052
EMD (UniProt P50402),0.016,0.022,0.059,0.058,0.031
DHRS1 (UniProt Q96LJ7),0.241,0.015,0.216,0.321,0.013
EIF4G1 isoform 8 (UniProt Q04637),-0.074,-0.016,-0.036,0.135,-0.002
ELOC (UniProt Q15369),0.024,0.151,0.132,-0.066,-0.07
DTWD2 (UniProt Q8NBA8),-0.011,0.125,0.064,0.043,-0.036
DDOST (UniProt P39656),0.018,-0.009,-0.078,-0.022,0
DDX4 (UniProt Q9NQI0),0.052,-0.11,0.213,0.274,0.001
DBN1 isoform 3 (UniProt Q16643),0.049,0.019,-0.027,0.044,0.004
